Compounds with a hit are over-represented: about 3.4% of the library has one in this group of screens.
PG9 binder: binders of HIV-1 gp120 antibody PG9, primary screen, biochemical, TR-FRET | TR-FRET gp120-PG9 antibody binding | actives 0.43% (n = 360,000) | HIV-1 gp120 / PG9 antibody interaction | inhibition, % at 6.7 µM; in the data active means inhibition above about 8.5%
HSP90 inh: HSP90 inhibitors, primary screen, cell lysate, luminescence | Heat shock protein HSP 90 (rabbit reticulocyte lysate; luciferase refolding) | Rabbit reticulocyte lysate, luciferase refolding luminescence, 3 h | inhibition, % at 5.6 µM | actives 0.91% (n = 290,000);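 active means inhibition above the screen-wide mean plus 3 SD, computed separately per campaign, cut at about 16% in these data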;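 further: 0% = DMSO wells and 100% = 60 µM geldanamycin wells; inhibitors lower the luminescence because luciferase stays unfolded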
HSF1 inh: HSF1 inhibitors in luciferase reporter cells, primary screen, cell-based, NIH3T3, luminescence; NIH3T3-HGL HSE-luciferase, MG132-induced, luminescence 8 h; hits give low values; activity change, negative = inhibition, % at 7.5 µM (by protocol); actives 0.77% (n = 300,000); AID 2098, 2009;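 active means more than half of replicate wells show activity change below -50%, luminescence cut by over half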;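 further: luciferase reports HSF-1 transcriptional activity via heat shock element; 0% = median of DMSO wells and -100% = zero luminescence signal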
GAA850 FXN act: FXN promoter activators, primary screen, cell-based, luciferase luminescence, HEK293 lucGAA850; HEK293 lucGAA850 FXN promoter luciferase reporter, 24 h; percent of 10 µM SAHA response; activation, % at 6 µM; AID 540364, 2011; actives 0.56% (n = 360,000);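 active means activation above the average of all compounds screened plus 3 SD, cutoff fixed separately per campaign, cut at about 7.5% in these data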;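 further: 0% = DMSO wells and 100% = 10 µM SAHA wells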
AI-2 QS modul: Vibrio harveyi AI-2 quorum sensing modulators, primary screen, JMH597 strain, luminescence/OD600 ratio; Vibrio harveyi JMH597 AI-2 luminescence/OD600 ratio, 9 h; hits give low values; strain lacks LuxN and CqsS sensors; 0 = neutral-control median; activity change, % at 7.5 µM; actives 0.4% (n = 300,000); in the data active means activity change below about -75%, passing the limit was not always enough;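 further: luminescence divided by OD600 gain over 9 h not by final OD600 alone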
SMARCA2 act: SMARCA2 (BRM) function activators, primary screen, cell-based, luminescence, high throughput; activation, % at 9.1 µM; actives 1% (n = 370,000); MG213 cells, MMTV-luciferase reporter, dexamethasone, overnight; in the data active means activation above about 7.8%;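 further: 0% = vehicle wells and 100% = reference activator wells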
Active calls of the source: *; . = no result shown.

SMILES | PG9 binder | HSP90 inh | HSF1 inh | GAA850 FXN act | AI-2 QS modul | SMARCA2 act
COc1ccc(CNC(=O)c2cnc3scc(C)n3c2=O)cc1 | -0.7 | -3.6 | -70.4* | 2.2 | 28.0 | -2.6
COC(=O)C1=C(C)N(Cc2ccccc2C(F)(F)F)C(=NCc2ccccc2C(F)(F)F)NC1c1ccc(Cl)cc1 (stereo unspecified) | 0.6 | . | . | . | . | 0.8
c1ccc(Cn2c3ccccc3c3nnc(SCCN4CCCCC4)nc32)cc1 | -3.7 | 3.1 | 15.5 | -0.9 | -15.3 | 7.9*
Nc1[nH]c(C(=O)c2ccccc2)c(-c2ccccn2)c1C(=O)c1c[nH]c2ccccc12 | 0.1 | . | . | . | . | -0.9
Oc1cccc(N2CCN(c3cccc(O)c3)CC2)c1 | -0.8 | . | . | . | . | 7.8*
CCCC(=O)Nc1cccc(NC(=O)c2ccc([N+](=O)[O-])cc2Cl)c1 | -0.7 | -2.3 | -6.5 | -1.3 | 46.6 | -0.2
O=C(N/N=C/c1ccc(Br)o1)c1ccc2c(c1)OCCO2 | -2.5 | 1.4 | -78.9* | 3.5 | 8.3 | 6.8
Cc1cccc(CSc2nnc(-c3ccco3)n2C)c1 | 1.3 | -4.6 | -7.7 | 0.9 | -21.1 | -2.2
CCN1CCN(C(=O)c2cc3cc(Cl)ccc3[nH]2)CC1 | -3.3 | -4.3 | -4.4 | 2.3 | -76.8* | 3.0
CNC(C)C#Cc1ccc2oc3cccc(OC)c3c(=O)c2c1 (stereo unspecified) | -1.7 | 3.8 | 3.3 | 7.8* | -2.7 | 7.1
COc1cc(NC(=O)c2onc(C)c2Cl)c(OC)cc1Cl | -1.0 | -4.5 | 2.8 | 0.0 | 3.6 | 7.9*
Cc1ccc2cc(CCNC(=O)c3ccc(S(=O)(=O)N4CCOCC4)cc3)c(=O)[nH]c2c1 | -1.6 | -1.6 | -2.1 | -1.4 | 23.2 | -1.7
O=S(=O)(c1cc(Cl)ccc1Cl)N1CCC2(CC1)OCCO2 | 0.6 | 2.3 | -71.6* | -0.8 | 14.3 | 0.1
COC(=O)c1cc2c(c3c4cc(OC)ccc4n(C(=O)c4ccccc4)c13)C(=O)N(Cc1ccco1)C2 | -0.8 | . | . | . | . | 2.0
Cn1c(-c2sc3cc(C(F)(F)F)cnc3c2-c2cccnc2)n[nH]c1=S | -0.2 | -2.5 | -85.4* | -0.8 | 6.1 | 0.8
Nc1nc(CSc2ncn(-c3ccccc3)n2)cs1 | . | 0.3 | -85.5* | 3.7 | 27.6 | .
Cc1ccccc1NC(=O)Nc1nc(C(N)Cc2ccccc2)cs1 (stereo unspecified) | -0.8 | . | . | -2.8 | . | -3.4
Cc1cc(/C=N/NC(=O)c2ccncc2)c(C)n1-c1ccccc1 | -1.1 | 5.9 | 0.0 | 4.7 | 3.2 | 4.5
COc1cc(C2CC=C(C(=O)O)C(c3ccccc3F)N2S(=O)(=O)c2ccc(C)cc2)cc(OC)c1OC (stereo unspecified) | . | . | . | . | . | -3.6
CC(C)NC(=O)COc1coc(CN2CCN(c3ccccc3)CC2)cc1=O | -1.5 | 2.4 | -52.8* | 0.7 | 21.7 | -0.7
O=C1N=c2ccccc2=C1c1sc(=S)n(NC(=O)c2ccccc2)c1O | -2.5 | 4.5 | 25.6 | 1.9 | 12.6 | -0.5
Clc1nccnc1N/N=C/c1ccc(Br)cc1 | 0.1 | 0.6 | 11.2 | 4.8 | -7.7 | 2.2
O=C(Nc1cccc(Cl)c1)N1CCc2ccccc2C1 | 0.2 | -2.8 | 12.0 | 5.6 | -9.0 | 1.3
C#CCOCCOCCOCCNc1nc(N2CCOCC2)nc(N2CCN(C(=O)[C@H](Cc3cc4ccccc4[nH]3)n3cc([C@@H](N)CC(C)C)nn3)CC2)n1 | . | 6.1 | -0.4 | 0.6 | 12.4 | .
CCn1c(=O)n(CC)c2cc(N3CCCC3)c(NC(=O)c3ccc(OC)c(Br)c3)cc21 | -3.0 | -4.0 | -71.4* | 2.1 | 31.8 | -1.2
NNC(=O)c1ccc(O)cc1O | -0.7 | 1.1 | -87.9* | 4.2 | 2.5 | 0.0
COc1c(CC=C(C)C)cc(C2CC(=O)c3c(O)cc(O)cc3O2)cc1CC=C(C)C (stereo unspecified) | -2.4 | . | -90.8* | 4.5 | -10.6 | 1.8
COc1cccc(N/C=C/C(=O)c2ccc(Cl)cc2)c1 | -1.1 | -6.5 | 2.4 | 1.7 | 17.9 | 1.2
O=C(Nc1cccc(NC(=O)c2ccccc2Cl)c1)c1ccc([N+](=O)[O-])o1 | -0.3 | 1.5 | 54.5 | 4.2 | -191.5* | -1.4
O=C1/C(=C/c2cccnc2)Sc2ccccc21 | -9.6 | 3.3 | -2.1 | 1.1 | -10.7 | -1.6

High-throughput results (PubChem)
